# Several values for one entry are separate records, joined by “and”; a condition that tells them apart may be missing. Identical values can stand only once. Activity calls are given as the source filed them. Unless noted, no stated cut-off is given here; in the data, active means inhibition above about 80%; inactive means the rest.
# What was measured:
# [1] = sensitizers of A549 cells to miR-34 induction, primary screen, imaging, A549 dox-inducible miR-34, nuclei and caspase counts (AID 1347080;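 active means compounds whose cell count with miR-34 switched on is under 0.7 times the count with it off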); settings: A549 miR-34 inducible, Hoechst nuclei count, 48 h
# [2] = survival rescue of mitochondrial mutant cells in low glucose, primary screen, MELAS cybrids, Rieske KO mouse fibroblasts, CellTiter-Glo (AID 1508586;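 active means mean z-score across replicates of 1.96 or higher in either the MELAS or the Rieske mutant cell line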;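 further: z relative to plate mean and SD of compound and empty wells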)
# [3] = viability rescue of complex I mutant cybrids, primary screen, cell-based, galactose medium, ATP luminescence (AID 1645843;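 active means z-score of at least 1.8 in each of two replicates, scored against plate mean and spread of sample wells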;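 further: positive z means more ATP and so rescue of galactose-driven cybrid death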); settings: complex I mutant cybrid cells, 72 h, stronger effect = higher value
# [4] = LFS_MB_P medulloblastoma growth inhibition, cell-based, chromothripsis tumors, cisplatin or BGB combos (AID 1671449); settings: LFS_MB_P medulloblastoma cells;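 further: cells exposed for 96 hours; 0% = vehicle DMSO and 100% = killing by high DMSO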
# [5] = HDN33 neuroblastoma growth inhibition, cell-based, chromothripsis tumors, cisplatin or BGB combos (AID 1671450); settings: HDN33 neuroblastoma cells, stronger effect = higher value;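 further: cells exposed to compound for four days; 0% = vehicle DMSO and 100% = cell killing by high DMSO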
# [6] = ICB984 medulloblastoma cell growth inhibition, synergistic combos for chromothripsis tumors, cisplatin or BGB combos (AID 1671451; call rule not given here;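 further: cells exposed for 96 hours before readout; 0% = vehicle DMSO and 100% = killing by high DMSO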); settings: ICB984 medulloblastoma cells, drug combinations, stronger effect = higher value
# [7] = LFS_MB_1R medulloblastoma cell growth inhibition, synergistic combos for chromothripsis tumors, cisplatin or BGB combos (AID 1671452); settings: LFS_MB_1R medulloblastoma cells, stronger effect = higher value;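 further: cells exposed for 96 hours before readout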
# [8] = HTB85 osteosarcoma cell growth inhibition, synergistic combos for chromothripsis tumors, BGB or cisplatin IC20 combos (AID 1671453); settings: HTB85 osteosarcoma cells, drug combinations, stronger effect = higher value;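 further: cells exposed for 96 hours before readout; 0% = vehicle DMSO and 100% = high DMSO killing control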
# [9] = CRL2098 osteosarcoma cell growth inhibition, synergistic combos for chromothripsis tumors, BGB or cisplatin IC20 combos (AID 1671454); settings: CRL2098 osteosarcoma cells, drug combinations, stronger effect = higher value;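 further: cells exposed for 96 h before readout; 0% = vehicle DMSO and 100% = killing by high DMSO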
# [10] = HD-MB03 medulloblastoma cell growth inhibition, synergistic combos for chromothripsis tumors, BGB or cisplatin IC20 combos (AID 1671455; in the data active means inhibition above about 83%;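 further: 0% = vehicle DMSO and 100% = high DMSO as cytotoxic control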); settings: HD-MB03 medulloblastoma cells, stronger effect = higher value
# [11] = UWB1.289 ovarian carcinoma cell growth inhibition, synergistic combos for chromothripsis tumors, BGB or cisplatin combos (AID 1671456); settings: UWB1.289 ovarian carcinoma cells, stronger effect = higher value;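 further: cells exposed to compound for four days; 0% = vehicle DMSO and 100% = killing by high DMSO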
# [12] = LFS_MB_2R medulloblastoma cell growth inhibition, synergistic combos for chromothripsis tumors, cisplatin combos (AID 1671457); settings: LFS_MB_2R medulloblastoma cells, stronger effect = higher value;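 further: cells exposed to compound for four days before readout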
# [13] = MDA-MB-436 breast carcinoma cell growth inhibition, synergistic combos for chromothripsis tumors, BGB or cisplatin combos (AID 1671458; call rule not given here;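 further: cells exposed for 96 hours; 0% = vehicle DMSO and 100% = killing by high DMSO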); settings: MDA-MB-436 breast carcinoma growth inhibition, drug combinations, stronger effect = higher value
# [14] = UWB1.289_BRCA1 ovarian cancer growth, cell-based, BGB or cisplatin combinations (AID 1671459); settings: UWB1.289 BRCA1 ovarian carcinoma, drug combinations, stronger effect = higher value
# [15] = human astrocyte viability loss, single and combined drugs, cytotoxicity control for chromothriptic childhood tumor combination screen, cell-based, BGB or cisplatin IC20 combos (AID 1671460); settings: Human astrocytes, drug combinations, stronger effect = higher value;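 further: cells exposed to compounds for 96 hours before viability readout; 0% = vehicle and 100% = killing control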
# [16] = growth inhibition of BT084 medulloblastoma cells, cell-based, ICGC_MB145, cisplatin and BGB IC40 combos (AID 1671461); settings: drug combinations, stronger effect = higher value;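 further: cells exposed to drugs for 96 hours; 0% = vehicle DMSO and 100% = high DMSO full killing control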
# [17] = growth inhibition of RCMB18 medulloblastoma cells, cell-based, cisplatin and BGB IC40 combos (AID 1671462); settings: stronger effect = higher value;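 further: cells exposed to compound for four days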
# [18] = growth inhibition of CRL1545 osteosarcoma cells, cell-based, cisplatin and BGB IC20 combos (AID 1671464); settings: stronger effect = higher value;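 further: cells exposed to compound for 96 hours before readout; 0% = vehicle DMSO and 100% = high DMSO killing control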
# [19] = stronger effect = lower value, cell number ratio, induced over uninduced
# [20] = measured here: relative caspase fold change +Dox/-Dox
# [21] = measured here: total cells with miR-34 induction, stronger effect = lower value
# [22] = measured here: total cells without miR-34 induction
# [23] = MELAS cybrid survival, CellTiter-Glo 48 h, stronger effect = higher value
# [24] = Rieske KO mouse fibroblast survival, CellTiter-Glo 72 h
# [25] = measured here: combination with BGB IC40, at 0.05 µM
# [26] = measured here: with BGB IC20 combination, at 0.5 µM
# [27] = measured here: with cisplatin IC20 combination, at 0.5 µM
# [28] = measured here: combination with cisplatin, at 0.5 µM
# [29] = measured here: combination with cisplatin, at 5 µM
compound,measurement,setting,value
Nc1nc(Cl)nc2c1ncn2C1CC(O)C(CO)O1 (stereo not given),fold change,[1]; [19],0.657 (active) and 0.485 (active)
same,fold change,[1]; [20],3.27 and 5.56
same,cell count,[1]; [21],1440 and 1620
same,cell count,[1]; [22],2200 and 3330
same,z-score,[2]; [23],0.255 (inactive)
same,z-score,[2]; [24],0.0981
same,z-score,[3],-1.71 (inactive)
same,inhibition,"[4]; at 0.5 µM, stronger effect = higher value",-16% (inactive) and 3.33% (inactive)
same,inhibition,"[4]; measured here: combination with BGB IC20, at 0.005 µM",-14.4% and 7.64%
same,inhibition,"[4]; measured here: combination with BGB IC40, at 0.005 µM",-28.7% and 21.8%
same,inhibition,[4]; [25],-54.9% and 15%
same,inhibition,"[4]; measured here: combination with cisplatin, at 0.5 µM, stronger effect = higher value",-23.7% and 50.7%
same,inhibition,"[4]; measured here: combination with cisplatin, at 5 µM, stronger effect = higher value",76.7% and 86.2%
same,inhibition,"[5]; BGB combo, at 5 µM",83.3% and 87.6%
same,inhibition,[5]; at 0.5 µM,6.11% (inactive) and 14.7% (inactive)
same,inhibition,"[5]; cisplatin combo, at 5 µM",79% and 81.5%
same,inhibition,[5]; [26],10.3% and 9.34%
same,inhibition,[5]; [27],-1.24% and 16.1%
same,inhibition,"[5]; single agent, at 5 µM",84.5% and 87.2%
same,inhibition,"[6]; BGB IC20 combo, at 0.005 µM",-1.92% and -30.4%
same,inhibition,"[6]; BGB IC40 combo, at 0.005 µM",-14.5% and -25.7%
same,inhibition,"[6]; BGB IC40 combo, at 0.05 µM",-14.6% and -11.7%
same,inhibition,[6]; at 0.5 µM,-34.2% (inactive) and -10.6% (inactive)
same,inhibition,"[6]; cisplatin combo, at 0.05 µM",-18.7% and -11.7%
same,inhibition,"[6]; cisplatin combo, at 0.5 µM",-35.7% and -23.4%
same,inhibition,"[6]; cisplatin combo, at 5 µM",-35.2% and -39.5%
same,inhibition,"[6]; measured here: 5 uM single agent, at 5 µM",-14.9% and -11.7%
same,inhibition,[7]; at 0.5 µM,-20.9% (inactive) and -13% (inactive)
same,inhibition,[7]; [25],-46.2% and -32.5%
same,inhibition,[7]; [28],26.2% and 30.5%
same,inhibition,[7]; [29],52% and 76.7%
same,inhibition,[8]; at 0.5 µM,22.5% (inactive) and 18.5% (inactive)
same,inhibition,"[8]; measured here: with BGB IC20, at 0.5 µM",21.3% and 13.2%
same,inhibition,"[8]; measured here: with BGB IC20, at 5 µM",92.2% and 94.6%
same,inhibition,"[8]; measured here: with cisplatin IC20, at 0.5 µM",10.1% and 11.2%
same,inhibition,"[8]; measured here: with cisplatin IC20, at 5 µM",90.5% and 90%
same,inhibition,"[8]; single agent, at 5 µM",94.7% and 91.5%
same,inhibition,[9]; at 0.5 µM,-92.1% (inactive) and -37.1% (inactive)
same,inhibition,"[9]; measured here: combination with BGB at IC20, at 0.5 µM",-60.9% and -36.5%
same,inhibition,"[9]; measured here: combination with cisplatin at IC20, at 0.5 µM",-146% and -71.4%
same,inhibition,[10]; at 0.5 µM,93.4% (active) and 93.2% (active)
same,inhibition,"[10]; measured here: combo with BGB at IC20, at 0.5 µM",87.7% and 88.9%
same,inhibition,"[10]; measured here: combo with cisplatin at IC20, at 0.5 µM",96.3% and 94.8%
same,inhibition,[11]; at 0.5 µM,12.5% (inactive) and 14.8% (inactive)
same,inhibition,"[11]; measured here: inhibition with BGB combination, at 0.05 µM",-7.25% and -6.1%
same,inhibition,"[11]; measured here: inhibition with cisplatin combination, at 0.05 µM",-13.8% and -6.66%
same,inhibition,[12]; at 0.5 µM,-3.57% (inactive) and 10.2% (inactive)
same,inhibition,[12]; [28],24.5% and 43.1%
same,inhibition,[12]; [29],61.9% and 69.5%
same,inhibition,[13]; at 0.5 µM,3.02% (inactive) and 2.95% (inactive)
same,inhibition,"[13]; measured here: BGB combination, at 0.5 µM",-5.54% and -2.62%
same,inhibition,"[13]; measured here: BGB combination, at 5 µM",46.1% and 53.6%
same,inhibition,"[13]; measured here: cisplatin combination, at 0.5 µM",-4.37% and -12.8%
same,inhibition,"[13]; measured here: cisplatin combination, at 5 µM",61.1% and 70%
same,inhibition,"[14]; BGB combination, concentration series, at 5 µM",43.2% and 57.7%
same,inhibition,[14]; at 0.5 µM,20.9% (inactive) and 19.3% (inactive)
same,inhibition,"[14]; cisplatin combination, concentration series, at 5 µM",48.4% and 63.7%
same,inhibition,[15]; at 0.5 µM,58.1% (inactive) and 38.4% (inactive)
same,inhibition,"[15]; measured here: combo with BGB IC20, at 0.5 µM",62.6% and 39.2%
same,inhibition,"[15]; measured here: combo with cisplatin IC20, at 0.5 µM",42.6% and 31.2%
same,inhibition,[16]; at 0.5 µM,-0.858% (inactive) and 10.4% (inactive)
same,inhibition,"[16]; cisplatin combination, at 0.5 µM",37.2% and 42%
same,inhibition,"[16]; cisplatin combination, at 5 µM",65.8% and 54%
same,inhibition,"[16]; measured here: BGB IC40 combination 0.05 uM, at 0.05 µM",-30.7% and 12.8%
same,inhibition,"[16]; single agent, at 5 µM",1.68% and 7.77%
same,inhibition,[17]; at 0.5 µM,19.1% (inactive) and 26.3% (inactive)
same,inhibition,"[17]; cisplatin combo, at 5 µM",83.6% and 81.2%
same,inhibition,"[17]; measured here: BGB IC40 combination, at 0.05 µM",-5.46% and 2.56%
same,inhibition,[17]; [28],70.6% and 65.1%
same,inhibition,"[17]; single agent, at 5 µM",27.8% and 40.5%
same,inhibition,[18]; at 0.5 µM,-27.8% (inactive) and -35.8% (inactive)
same,inhibition,[18]; [26],-14.9% and -11.9%
same,inhibition,[18]; [27],-36.5% and -47.7%
same,inhibition,"[18]; single agent, at 0.05 µM",-95.3% and 17.3%
same,inhibition,"[18]; single agent, at 5 µM",75.8% and 80.1%
CCCn1ncc(-c2ccnc(NCc3cc(CC)no3)n2)c1C,fold change,[1]; [19],0.843 (inactive)
same,fold change,[1]; [20],1.57
same,cell count,[1]; [21],6710
same,cell count,[1]; [22],7960
same,z-score,[2]; [23],-0.178 (inactive)
same,z-score,[2]; [24],-0.0436
same,z-score,[3],-0.59 (inactive)
Cc1csc(CNC(=O)Cc2csc(-c3ccccc3)n2)n1,fold change,[1]; [19],0.931 (inactive)
same,fold change,[1]; [20],1.12
same,cell count,[1]; [21],8110
same,cell count,[1]; [22],8710
same,z-score,[2]; [23],0.125 (inactive)
same,z-score,[2]; [24],0.0782
same,z-score,[3],-0.44 (inactive)
O=C(NCc1ccccn1)c1ccc(Oc2ccccc2)cc1,fold change,[1]; [19],0.933 (inactive)
same,fold change,[1]; [20],0.296
same,cell count,[1]; [21],8650
same,cell count,[1]; [22],9270
same,z-score,[2]; [23],0.509 (inactive)
same,z-score,[2]; [24],-0.417
same,z-score,[3],0.08 (inactive)
O=C(O)c1ccc(-c2ccc(F)cc2)cc1,fold change,[1]; [19],0.935 (inactive)
same,fold change,[1]; [20],1.32
same,cell count,[1]; [21],7840
same,cell count,[1]; [22],8390
same,z-score,[2]; [23],-0.835 (inactive)
same,z-score,[2]; [24],-0.109
same,z-score,[3],0.26 (inactive)
CCOC(=O)C(CCc1ccccc1)NC(C)C(=O)N1C(C(=O)O)CC2CCCC21 (stereo not given),fold change,[1]; [19],0.892 (inactive) and 0.893 (inactive)
same,fold change,[1]; [20],1.7 and 1.12
same,cell count,[1]; [21],8500 and 7970
same,cell count,[1]; [22],9530 and 8920
same,z-score,[2]; [23],-0.00441 (inactive)
same,z-score,[2]; [24],0.321
same,z-score,[3],0.52 (inactive)
